Our source for the growth values is PubChem BioAssay (NCI).

Each structure is given as a SMILES string. Compounds without any hit were thinned out: in the full panel of roughly 83,000, 20% have a hit.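 Compound tested at a single concentration for 48 hours in 96-well plates; a percent growth value below 10 was scored as active.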 Values without a mark were called inactive. The source made the active and inactive calls.

In one assay the test system is A498 renal. In words: NCI-60 one-dose screen, 48 h (100 = growth as untreated, 0 = no growth, -100 = all killed). As to conditions: 10 µM unless noted.
As to `O=C1CCC(C(=O)NCCNCCNC(=O)C2CCC(=O)N2)N1` (stereo not drawn), the growth is 89.9%.
The same measure, in the same setting: with `C(=N/Nc1ncnc2nc[nH]c12)/c1ccccn1` the figure was 55%.
Still for that read-out and setting: the result for `CCCCCCCCCCCCCCCCCCOc1ccc(CC(=O)OCC[N+](C)(C)C)cc1` reads 119%.
Same read-out and setting: the result for `Cc1ccc2c(n1)C(=O)C(Cl)=C(Nc1ccccc1C(C)C)C2=O` reads 99.7%; that for `Cc1cccc2c3c(sc12)C(c1ccc(Cl)cc1)C(C#N)=C(/N=C/c1ccc(Cl)cc1)O3` (stereo not drawn), -4.07% (active).
For `Cc1ccc2c(-c3cc(-c4ccccc4)nc(N)c3C#N)cc(=O)oc2c1`, the growth is 63.6%.
Take `Cc1ncc(C(=O)Nc2ccc(CN3CCN(C)CC3)c(C(F)(F)F)c2)cc1C#Cc1ccc(N)nc1`: the growth was -64.1% (active).
The same measure, in the same setting: the result for `COc1ccc(CN2c3ccccc3Sc3ccccc32)c(F)c1` reads -11.6% (active).
The same measure, in the same setting: with `COc1ccc(-c2ncnc3c2ncn3CC#CCCl)cc1` the figure was 55.7%; with `COc1ccc(C(=O)C[C@]2(O)C(=O)Nc3c(Cl)ccc(Cl)c32)cc1`, -23.6% (active); with `c1ccc2c(-c3nc(-c4c[nH]c5ccncc45)cs3)c[nH]c2c1`, 85.5%.
The same measure, in the same setting: the result for `N#Cc1c(-c2ccccc2)nc(SCC(=O)Nc2nc(-c3ccc(Cl)cc3)cs2)[nH]c1=O` reads 87.7%.
Regarding `COc1cccc(/C=C2\C=C(c3ccccc3)N(Cc3ccccc3)C2=O)c1`, the growth is 16%.
Same read-out and setting: the result for `CCOC(=O)c1cn2ncnc(Oc3ccc(NC(=O)NCCN(C)C)c(Cl)c3)c2c1C` reads 57.5%; that for `COc1ccc(N2C(=O)C(Oc3ccccc3)C2c2ccc(C)cc2)cc1` (stereo not drawn), 77.9%; that for `O=[N+]([O-])c1ccc(Cl)c(-c2cc(CCCCO)on2)c1`, 87.1%.
On the same count and under the same terms, the result for `COc1cccc2nc3n(c12)C(c1c(F)cccc1F)SC3` (stereo not drawn) reads 103%; that for `Cc1ccc(S(=O)(=O)N/N=C/C2(c3ccccc3)CC2)cc1`, 86.6%.

The next assay deals with CCRF-CEM leukemia. Described as above. The following applies: 10 µM unless noted.
For the molecule `CC(=O)OC[C@H]1OC(Sc2sc(C(=O)c3ccc(C)cc3)c(N)c2-c2nc3ccccc3s2)[C@H](OC(C)=O)[C@@H](OC(C)=O)[C@@H]1OC(C)=O` (stereo partly drawn), the growth was 60.5%.
The same measure, in the same setting: with `COC1=C(C)C(=O)c2c(c(CCCl)c3n2CCC3O)C1=O` (stereo not drawn) the figure was 66.3%.
Still for that read-out and setting: with `Oc1ccc(C#CCOc2ccccc2)cc1CNCCN(Cc1ccccn1)Cc1ccccn1` the figure was 6.83% (active); with `CCc1nnc(NC(=O)c2nnn(-c3ccccc3)c2-c2ccco2)s1`, 77.8%; with `O=C(Nc1ccc(F)cc1F)c1cc(F)ccc1O`, 30.4%.
The same measure, in the same setting: with `CCc1ccc(Oc2c(-c3ccc(OCc4ccc(Cl)cc4)cc3O)nn(C)c2C(F)(F)F)cc1` the figure was 1.82% (active).
Take `CCC(=O)Nc1ccc(-c2nc(-c3cccc(OC)c3)c(-c3ccnc(Br)c3)[nH]2)cc1`: the growth was 37.1%.
In the case of `CC/C=C\C[C@@H](O)C/C=C1/C(=O)C=C[C@H]1C/C=C\CCCC(=O)OC`, the growth is -9.05% (active).
The same measure, in the same setting: the result for `CC(=O)CC(c1ccccc1)c1c(C)[nH]c2ccccc12` (stereo not drawn) reads 101%; that for `Cc1nc2cnc(N)c(C#Cc3cncc(C(=O)Nc4ccc(CN5CCN(C)CC5)c(C(F)(F)F)c4)c3)c2nc1C`, 13.7%.
The same measure, in the same setting: the result for `COc1ccc(-c2nc(NCCO)[nH]c(=O)c2C#N)cc1` reads 102%; that for `COc1ccn2c(C(C)=O)cc(C(=O)c3ccc4c(c3)Sc3ccccc3N4)c2c1`, 8.15% (active).
Still for that read-out and setting: with `COC(=O)C(Cc1ccccc1)NC(=O)NC(=O)NC(=O)CI` (stereo not drawn) the figure was -50.8% (active); with `O=C1CCC(C(=O)NCCNCCNC(=O)C2CCC(=O)N2)N1` (stereo not drawn), 88.7%.
Consider `C(=N/Nc1ncnc2nc[nH]c12)/c1ccccn1`, for which the growth was 23.7%.
In the case of `CCCCCCCCCCCCCCCCCCOc1ccc(CC(=O)OCC[N+](C)(C)C)cc1`, the growth is 102%.
The same measure, in the same setting: with `Cc1nn(-c2ccccc2)c(-n2ccnc2)c1/C=N/Nc1nc(-c2ccc(Cl)c(Cl)c2)cs1` the figure was 26.1%; with `Cc1ccc2c(n1)C(=O)C(Cl)=C(Nc1ccccc1C(C)C)C2=O`, 35.7%; with `Cc1cccc2c3c(sc12)C(c1ccc(Cl)cc1)C(C#N)=C(/N=C/c1ccc(Cl)cc1)O3` (stereo not drawn), 5.88% (active).
Still for that read-out and setting: the result for `Cc1ccc2c(-c3cc(-c4ccccc4)nc(N)c3C#N)cc(=O)oc2c1` reads 105%; that for `Cc1ncc(C(=O)Nc2ccc(CN3CCN(C)CC3)c(C(F)(F)F)c2)cc1C#Cc1ccc(N)nc1`, 18.6%.
Still for that read-out and setting: the result for `COc1ccc(CN2c3ccccc3Sc3ccccc32)c(F)c1` reads 7.16% (active); that for `COc1ccc(-c2ncnc3c2ncn3CC#CCCl)cc1`, 19.1%.
As for `COc1ccc(C(=O)C[C@]2(O)C(=O)Nc3c(Cl)ccc(Cl)c32)cc1`, the growth was 15.8%.
Still for that read-out and setting: with `c1ccc2c(-c3nc(-c4c[nH]c5ccncc45)cs3)c[nH]c2c1` the figure was 2.54% (active); with `C=CCNc1ccc2c3c(cccc13)C(=O)N(N1C(=O)c3cccc4cccc(c34)C1=O)C2=O`, 109%; with `N#Cc1c(-c2ccccc2)nc(SCC(=O)Nc2nc(-c3ccc(Cl)cc3)cs2)[nH]c1=O`, 92.2%.
On the same count and under the same terms, with `COc1cc(C(=O)/C=C/c2c(Cl)nc3sccn23)cc(OC)c1OC` the figure was 48.7%.
Same read-out and setting: the result for `COc1ccc(-c2cc(-c3ccc(Cl)cc3)c(C#N)c(=O)n2CCCCCC(=O)Nc2ccccc2N)cc1` reads 32.5%; that for `COc1cccc(/C=C2\C=C(c3ccccc3)N(Cc3ccccc3)C2=O)c1`, 62.2%; that for `CCOC(=O)c1cn2ncnc(Oc3ccc(NC(=O)NCCN(C)C)c(Cl)c3)c2c1C`, 43.4%.
In the case of `COc1ccc(N2C(=O)C(Oc3ccccc3)C2c2ccc(C)cc2)cc1` (stereo not drawn), the growth is 101%.
On the same count and under the same terms, the result for `O=[N+]([O-])c1ccc(Cl)c(-c2cc(CCCCO)on2)c1` reads 108%; that for `COc1cccc2nc3n(c12)C(c1c(F)cccc1F)SC3` (stereo not drawn), 89.5%; that for `Cc1ccc(S(=O)(=O)N/N=C/C2(c3ccccc3)CC2)cc1`, 88.5%.
